Results: the supplement of paper PMC3545927
The other results are listed elsewhere or left out. The true hit rate is not given.

Biological target: furin, P09958
Experiment: furin cleavage Z-score vs untreated control; higher = more cleavage, active = 3.5 or more, inactive = 1 or less, 8 variable residues between constant flanks
In short: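 Furin cleavage was scored on 8-mer peptides joined to a cDNA oligonucleotide and bound to magnetic beads at the N-terminus. Digestion with purified furin (1:10 enzyme:substrate, 0.01 ml, 50 mM HEPES pH 7.5, CaCl2, NaCl) lasted 7.5, 15 or 30 min. Freed DNA was tagged with adapters by PCR, sequenced and counted; the cleavage Z-score is the lowess-adjusted log count versus furin-free reactions, scaled by median absolute deviation.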

furin, P09958, sequence (P09958 whole entry): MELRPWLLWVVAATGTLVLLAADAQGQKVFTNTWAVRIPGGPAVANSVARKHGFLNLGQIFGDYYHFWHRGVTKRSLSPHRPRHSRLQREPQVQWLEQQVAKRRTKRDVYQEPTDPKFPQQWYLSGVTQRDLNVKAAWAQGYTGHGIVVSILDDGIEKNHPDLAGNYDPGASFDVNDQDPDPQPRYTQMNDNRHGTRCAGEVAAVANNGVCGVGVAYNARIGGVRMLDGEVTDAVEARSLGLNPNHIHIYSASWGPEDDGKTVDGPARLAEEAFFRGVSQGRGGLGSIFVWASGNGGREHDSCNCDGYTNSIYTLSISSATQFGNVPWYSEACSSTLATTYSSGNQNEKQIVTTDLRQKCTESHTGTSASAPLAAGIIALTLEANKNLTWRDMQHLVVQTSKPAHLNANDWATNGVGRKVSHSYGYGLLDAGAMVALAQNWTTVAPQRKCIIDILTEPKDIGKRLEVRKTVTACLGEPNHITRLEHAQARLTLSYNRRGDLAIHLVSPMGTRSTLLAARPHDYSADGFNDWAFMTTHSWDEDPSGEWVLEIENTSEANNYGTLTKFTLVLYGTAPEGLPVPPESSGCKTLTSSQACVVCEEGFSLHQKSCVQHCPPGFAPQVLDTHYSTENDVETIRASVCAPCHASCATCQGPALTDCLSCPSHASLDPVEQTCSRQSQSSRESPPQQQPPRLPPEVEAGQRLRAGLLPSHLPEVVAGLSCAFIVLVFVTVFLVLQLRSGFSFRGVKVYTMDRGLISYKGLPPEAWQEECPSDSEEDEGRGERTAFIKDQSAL

Sequence	furin cleavage Z-score (7.5 min)	furin cleavage Z-score (15 min)	furin cleavage Z-score (30 min)
CATTPCSGWWAGNASASA [HC1908]	-0.371 (inactive)	-1.44 (inactive)	0.0983 (inactive)
CAMEECSQHGAGNASASA [HC1776]	-0.484 (inactive)	0.542 (inactive)	-0.44 (inactive)
CAEVPCHSPSAGNASASA [HC2377]	-0.25 (inactive)	-0.38 (inactive)	1.09
CAEVFCHRPSAGNASASA [HC2347]	-0.391 (inactive)	-1 (inactive)	0.51 (inactive)
CAQHSVRKRDAGNASASA [FS-1150]	11.7 (active)	12.2 (active)	10.4 (active)
CAHLQRQKRDAGNASASA [FS-440]	6.68 (active)	7.1 (active)	5.53 (active)
CAILRRHKRDAGNASASA [FS-1214]	10.7 (active)	10.2 (active)	7.94 (active)
CAPKRRQKRDAGNASASA [FS-1048]	13.5 (active)	14.7 (active)	10 (active)
CAILRRHVGPAGNASASA [HC1111]	0.0974 (inactive)	-0.838 (inactive)	0.671 (inactive)
CAHWSVTKRDAGNASASA [FS-336]	0.168 (inactive)	0.304 (inactive)	0.862 (inactive)
CAVVCCSNSYAGNASASA [HC2061]	0.77 (inactive)	-0.0199 (inactive)	0.92 (inactive)
CALVPCHRPSAGNASASA [HC2305]	0.746 (inactive)	0.178 (inactive)	0.32 (inactive)
CAEIVVCCSMAGNASASA [HC2124]	0.157 (inactive)	-0.897 (inactive)	0.583 (inactive)
CAQCCDLDPQAGNASASA [HC1491]	0.144 (inactive)	0.912 (inactive)	-0.252 (inactive)
CAMEECSQCLAGNASASA [HC1760]	-0.273 (inactive)	-0.494 (inactive)	0.638 (inactive)
CAEVVFSTWVAGNASASA [HC126]	1.73	-1.1 (inactive)	-0.791 (inactive)
CATHRRQKRDAGNASASA [FS-1092]	3.98 (active)	2.56	2.3
CATSSEPAPSAGNASASA [HC1344]	-0.191 (inactive)	-1.38 (inactive)	-0.0397 (inactive)
CATSSRNARNAGNASASA [FS-571]	3.05	4.2 (active)	5.2 (active)
CAISPRQKRDAGNASASA [FS-542]	12.4 (active)	12.3 (active)	9.21 (active)
CATDSRTNRDAGNASASA [FS-1422]	-1.07 (inactive)	-0.239 (inactive)	1.78
CAGLRRRKRDAGNASASA [FS-930]	12.2 (active)	10.2 (active)	8.8 (active)

Sequence	furin cleavage Z-score (7.5 min)	furin cleavage Z-score (15 min)	furin cleavage Z-score (30 min)
CATTPCSGDWAGNASASA [HC1911]	1.59	-1.02 (inactive)	0.621 (inactive)
CAEVGTSTWVAGNASASA [HC2196]	0.089 (inactive)	1.37	0.992 (inactive)
CAEVVTSTWSAGNASASA [HC2257]	0.148 (inactive)	-0.0297 (inactive)	0.967 (inactive)
CASTPCSEHLAGNASASA [HC2532]	1.63	0.136 (inactive)	-0.509 (inactive)
CAVEFLVQAWAGNASASA [HC1471]	-1.03 (inactive)	-0.538 (inactive)	0.302 (inactive)
CALEDNVTPIAGNASASA [HC1434]	-0.871 (inactive)	-0.336 (inactive)	-2.15 (inactive)
CAADLEVVTSAGNASASA [HC986]	0.0893 (inactive)	-0.606 (inactive)	-0.099 (inactive)
CARPSRPWRDAGNASASA [FS-1479]	-0.109 (inactive)	1.22	0.811 (inactive)
CATSSRSARKAGNASASA [FS-1617]	-0.831 (inactive)	2.68	0.36 (inactive)
CAYDSMKKRDAGNASASA [FS-389]	0.389 (inactive)	0.234 (inactive)	0.576 (inactive)
CARPSRQIHKAGNASASA [FS-2286]	1.18	-0.223 (inactive)	1.59
CATSNSLKRDAGNASASA [FS-885]	-0.606 (inactive)	0.0826 (inactive)	-0.0438 (inactive)
CARPSRVARDAGNASASA [FS-1565]	13.5 (active)	13.3 (active)	9.92 (active)
CAIITRWKRDAGNASASA [FS-1013]	11.5 (active)	11.3 (active)	8.16 (active)
CATSSRRKRDAGNASASA [FS-630]	11 (active)	10.2 (active)	7.47 (active)
CAQYLAGLSTAGNASASA [HC1047]	-0.145 (inactive)	1	1.23
CARKKKAWIYAGNASASA [FS-2559]	0.615 (inactive)	-1.67 (inactive)	-1.6 (inactive)
CAVGCCSMSYAGNASASA [HC2016]	-0.196 (inactive)	-0.437 (inactive)	1.21
CAQSPRSFQKAGNASASA [TR4]	-0.296 (inactive)	-2.07 (inactive)	-0.29 (inactive)
CALMGYIPLVAGNASASA [HC227]	0.341 (inactive)	2.34	-0.327 (inactive)
CAMEICSQHLAGNASASA [HC1704]	0.947 (inactive)	2.02	0.46 (inactive)
